± gives the standard deviation of the averaged measurements.

This assay relates to SW480. Briefly: cell viability (CellTiter-Glo) relative to plate median (fraction of plate median); higher = more viable cells. The following applies: 5 µM; treatment time 24 h; reporter: 7TFP. In a few lines:
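Values are well luminescence normalised to the plate median, from either a firefly luciferase or a CellTiterGlo readout on parallel plates. The cells, colorectal cancer lines stably transduced with lentiviral 7TFP or TCF4/Wnt firefly luciferase reporters, were treated with library compounds at a final 5 µM for 24 h. The mean of two independent replicates is listed.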
Take `O[C@H]1[C@H](O)[C@@H](O)[C@H](O)[C@@H](O)[C@H]1O`: the cell viability was 0.931 ± 0.0057.
For the compound `CCCCc1nc(Cl)c(CO)n1Cc1ccc(-c2ccccc2-c2nnn[nH]2)cc1`, the cell viability was determined as 1.02 ± 0.045.
Next, `CO/C=C/C(=O)c1cc2cnc3c(=N)cc(NC(C)=O)c([nH]1)c23` [Lymphostin]: 1.14 ± 0.092.
Compound `CC/C(=C(/CC)c1ccc(O)cc1)c1ccc(O)cc1` returned a cell viability of 0.982 ± 0.11.
For `CC(O)(P(=O)(O)O)P(=O)(O)O`, the cell viability worked out at 0.956 ± 0.037.
In the case of `NC[C@@H]1O[C@H](O[C@H]2[C@@H](O)[C@H](O[C@@H]3[C@@H](O)[C@H](N)C[C@H](N)[C@H]3O[C@H]3O[C@H](CO)[C@@H](O)[C@H](O)[C@H]3N)O[C@@H]2CO)[C@H](N)[C@@H](O)[C@@H]1O` it was 1.065 ± 0.0071; in that of `CCC(=O)OCC(=O)[C@@]1(OC(=O)CC)[C@H](C)CC2C3C([C@@H](O)C[C@@]21C)[C@@]1(C)C=CC(=O)C=C1C[C@H]3Cl` (some centres not stated), 0.975 ± 0.0057.
With `CC(C)(S)[C@@H](N)C(=O)O`, the cell viability is 0.9765 ± 0.0092.
Consider `C=CC[C@@H]1/C=C(\C)C[C@H](C)C[C@H](OC)[C@H]2O[C@@](O)(C(=O)C(=O)N3CCCC[C@H]3C(=O)O[C@H](/C(C)=C/[C@@H]3CC[C@@H](O)[C@H](OC)C3)[C@H](C)[C@@H](O)CC1=O)[C@H](C)C[C@@H]2OC`, for which the cell viability was determined as 1.1 ± 0.021.
Next, `COc1ccc(-c2cc(=O)c3c(O)c(OC)c(OC)c(OC)c3o2)cc1OC`: 1.15 ± 0.18.
Turning to `CC(=O)O[C@H]1CC[C@]2(C)[C@H]3CC=C4[C@@H]5CC(C)(C)CC[C@]5(C(=O)O)CC[C@@]4(C)[C@]3(C)CC[C@H]2C1(C)C`, the cell viability was 1.02 ± 0.033.
`Cc1cc(C)cc(OCC2CNC(=O)O2)c1` (configuration not stated) gave a cell viability of 0.975 ± 0.05.

Values taken from the supplement of paper PMC6522484.
